Biological target: EPHA8
Assay: pooled miR-30 sensor sort-seq; sequence = guide strand
Details: shRNA
Also: reference of the scale not given here.

Row | Sequence | sensor-assay potency score (higher = more potent)
1 | TGATAGTGCATCTTCTCCTCGT | 0.0465
2 | TCGATTTTGAGGAACTGGCTTT | -0.582
3 | TTGCTGTCAACCAGGACGTTGC | -1.32
4 | ATGAGCGTCAGGCAGATCCAGA | -1.66
5 | TTGATCTCAGCATAGACGCGCC | -0.595
6 | TGCATGATGGTGAACTGCCCGT | -1.1
7 | TTGTCCTTCTCGTAGTACTTGA | -0.781
8 | TCTGATAGTGCATCTTCTCCTC | 0.0792
9 | TTGACGGATCACCACCACCTGG | -1.47
10 | TAGCCGGCACTGCACACGCATT | -1.71
11 | TCATACTCCAGGATGATGCCGT | 0.44
12 | TACATCTTGGGTGTGTCCCGCT | -0.241
13 | ATCGAGGACACTGACAATCTGG | -0.163
14 | TGCATCTTCTCCTCGTCCGAGT | -1.08
15 | TTTCCCGGTCTCCACCTCCATG | -1.71
16 | TCTCGTAGTACTTGATCTCATA | -1.09

Biological target: EPHB3
Assay: as above
Details: shRNA

Row | Sequence | sensor-assay potency score (higher = more potent)
17 | TTGTACAGGAGGTCATCCCGGC | -0.315
18 | TTGCAGTAGAGCTTGAGTGGCA | -0.145
19 | TCACATTGGAGATCACACCTCG | 0.593
20 | TTACACACCTGGTATGTGCGGA | 0.227
21 | TTGTGGTCTCAAACTCGGCAGG | -1.08
22 | TCACCAACTGTCGTGAAGGTTG | -0.896
23 | TATGACAGCACCAAGGGCGGGG | -0.054
24 | TTCATCTGGCTGGTCACTGTGG | -0.423
25 | AACTGGTGTAGGTAGGATCGGA | -0.385
26 | TTGCAGATGACATTGTACAGGA | -0.122
27 | TTGTCATCACAGCGTGAGCAGG | -1.61
28 | TACTGCTGCAGCTTCTCCGTGT | 0.38
29 | ATTGCGGATGAGCTTGTCCAGG | -1.31
30 | TTGAGCTCCACGTAGACCCGCT | 0.189
31 | TTGTTCTGGCTTGACTCGCGCA | -0.743
32 | TAGTCCAGGATGACTCCGTTGG | -0.557
33 | TGAGGTTTCATTCACATTGGAG | -0.889
34 | TCTCCGTGTACTCCGAATCAGA | -1.2
35 | TTGCTGTTGACAAGGATGTTGC | -0.897
36 | TCGTAGTCCAGGATGACTCCGT | -0.375
37 | ATGACAATTCCGTAGCTCCAGA | -1.32
38 | TAGCAGAAGTGAACTTCCGATA | -0.801
39 | TACTTCATCTCGTAGTCCAGGA | -0.409
